IL-1B inflam inh: inhibitors of inflammasome signaling (IL-1 beta secretion); THP-1 LPS/ATP IL-1B secretion, AlphaLISA, 16 h; hits give low values; activity change, % at 57.5 µM; 360,000 compounds, 4.7% hits; in the data active means activity change below about -50%; inconclusive means mostly about -30% to -49%
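THP-1 cells pretreated 1 hr with compounds (up to 57.5 uM final), then stimulated with LPS (250 ng/mL final) plus ATP (1.25 mM final); secreted IL-1B measured by AlphaLISA after 16 hr, decreased signal indicating inhibition.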
DT40 TDP1 no CPT: qHTS for Inhibitors of human tyrosyl-DNA phosphodiesterase 1 (TDP1): qHTS in cells in absence of CPT. DT40 Tdp1-/- hTDP1 cells, no CPT, ATP luminescence, 48 h. Potency, µM (series often up to 46.2 µM), without a hit: top-dose activity change, negative = growth inhibition, hits mostly inhibitors. 420,000 compounds, 15% hits. AID 686978, 2013; further: potency means the concentration at half of the fitted maximal effect; nearly all actives have a fitted effect of over 55% in size
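Compound effects on proliferation are scored in DT40 Tdp1-/-;hTDP1 cells in the absence of CPT. ATP levels (CellTiter-Glo luminescence) are recorded after a ≥48 hr, 37 °C incubation.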
HT1080-NT tox: kills 2HG-producing HT-1080-NT fibrosarcoma cells. AID 686970. 360,000 compounds, 1.6% hits. Potency, µM (titrated, usually from 46.1 µM), without a hit: at the top dose activity, negative = less viability, hits mostly cytotoxic. HT-1080-NT fibrosarcoma viability, CellTiter-Glo ATP luminescence, 48 h;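 further: NT is the 2HG producing partner of a matched IDH1 knockdown line; potency means the concentration at half of the fitted maximal effect; 0% = DMSO-treated cells and -100% = media-only wells without cells; nearly all actives have a fitted effect of over 55% in size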
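HT-1080-NT fibrosarcoma cells (2HG-overproducing), 750 cells/well in RPMI with 5% FBS, dosed after 2 h and incubated 48 h at 37C. CellTiter-Glo luminescence normalized to DMSO and no-cell wells; concentration-response curves fitted and classed.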
HT1080 IDH1KD tx: toxicity to HT-1080 IDH1 knockdown cells (counter line). HT-1080 IDH1 knockdown viability, ATP luminescence, 48 h. Potency, µM (highest dose often 46.1 µM), inactives show top-dose activity, negative = toxicity, actives largely listed as cytotoxic. 360,000 compounds, 2% hits;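 further: potency means the concentration at half of the fitted maximal effect; 0% = DMSO wells and -100% = cell-free medium wells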
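Using the IDH1-knockdown HT-1080 line run in the same batch and compound series as the NT line, viability after 48 h at 37 °C was determined by CellTiter-Glo luminescence and expressed as % activity.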
TDP1 cell CPT: growth inhibition of DT40 Tdp1-/-;hTDP1 cells with camptothecin (screen for TDP1 inhibitors) | chicken DT40 Tdp1-/-;hTDP1 cells + 20 nM CPT, ATP luminescence, 48 h | Potency, µM (titrated, usually from 46.2 µM), inactives show top-dose activity change, negative = growth inhibition, usual class: inhibitors | 420,000 compounds, 12% hits; further: potency means the concentration at half of the fitted maximal effect; nearly all actives have a fitted effect of over 55% in size
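Cell growth measured by CellTiter-Glo luminescence after a minimum 48 h, 37 C compound exposure with 20 nM CPT in Tdp1-knockout DT40 cells stably expressing hTDP1, seeded 400/well; qHTS titration format.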
An asterisk follows results filed as active; i = inactive; ? = inconclusive; . = not tested or not shown. This is a sample that favours compounds with a hit; in the whole collection about 19% have one here. Unless noted, the call rests on the fitted dose curve; in most records, active means well fitted curve in the direction sought with a large enough effect; inconclusive means small, poorly fitted or top-dose-only effect, or another doubt; inactive means no such curve, though single readings can be large; an effect the other way counts as inactive or inconclusive. Unless noted, on the % scale 0 is the no-effect control and ±100 the full control effect.

SMILES | IL-1B inflam inh | DT40 TDP1 no CPT | HT1080-NT tox | HT1080 IDH1KD tx | TDP1 cell CPT
COc1ccc(Nc2nnc(Cc3ccncc3)c3ccccc23)c(OC)c1 | -57.0* | -28.3% | -0.6% | 2.5% | -25.2%
CCOC(=O)N1CCN(S(=O)(=O)c2ccc3c(c2)SCC(=O)N3)CC1 | 12.2 | ? | -10.8% | -6.7% | ?
CCCn1c(C)cc(C(=O)CN2C(=O)NC3(CCCCCC3)C2=O)c1C | 30.6 | 6.51µM* | 0.2% | 1.1% | 10.3µM*
COC(=O)/C=C1/SC(=NC(=O)c2ccc(F)cc2)NC1=O | . | ? | 15.7% | ? | -6.0%
COc1ccccc1NC(=O)Nc1nc(C(N)C2CCCCC2)cs1 (configuration not stated) | . | 14.6µM* | 16.4µM* | ? | 23.1µM*
O=C(Cc1ccccc1Cl)c1ccccc1 | 5.9 | -16.3% | -5.7% | 1.3% | 0.2%
Cc1c(OCC(=O)N(C)C)ccc2c3c(c(=O)oc12)CCCCC3 | -2.0 | ? | 1.2% | 1.5% | -15.8%
COc1ccc(OCC(=O)Nc2ccc(O)c(-c3nc4ccccc4s3)c2)cc1 | . | ? | . | . | 0.82µM*
Cc1cccc[n+]1CCCCCCCCCC[n+]1ccccc1C | 33.9 | 3.3% | 15.2% | 4.3% | ?
CCCn1c(N)c(C(=O)CSc2nc(C)cs2)c(=O)[nH]c1=O | -10.6 | 14.6µM* | 1.9% | -1.3% | ?
Cc1ccc(S(=O)(=O)NCc2ccccc2)cc1C(=O)N(C)CC(=O)Nc1c(Cl)cccc1Cl | -12.9 | ? | 0.2% | -0.8% | 23.1µM*
O=C(/C(=C(\O)c1ccccc1)c1nc2ccccc2[nH]1)c1ccccc1 | ? | ? | -7.1% | -9.9% | -12.9%
O=C(CN1C(=O)S/C(=C\C=C\c2ccccc2)C1=O)Nc1cccc(O)c1 | -109.8* | ? | ? | ? | ?
O=C(NCC(c1ccco1)N1CCCCC1)c1cccc(NS(=O)(=O)c2ccc(Br)cc2)c1 (configuration not stated) | ? | -28.9% | -12.5% | -16.6% | -22.7%
CCCS(=O)(=O)c1nc(S(=O)(=O)c2ccc(C)cc2)c(NCc2ccccc2)s1 | . | ? | . | . | -27.2%
CCn1ccnc1CN(C)Cc1c(C(=O)N2CCCCCCC2)nc2ccc(Cl)cn12 | -11.7 | ? | 6.5% | 12.2% | -20.2%
CCOc1ccc(NC(=O)C2CCN(S(=O)(=O)c3ccc4c(c3)oc(=O)n4C)CC2)cc1 | . | -11.9% | . | . | -14.1%
N#Cc1nc(/C=C/c2ccccc2)oc1NCCCN1CCOCC1 | -24.4 | -25.8% | -7.6% | -6.8% | -13.3%
Cn1cccc1C(=O)C(=O)Nc1cc(Cl)cc(Cl)c1 | 1.0 | 14.6µM* | ? | ? | 16.4µM*
CCCCOCCCNS(=O)(=O)c1ccccc1 | 0.0 | -16.2% | 0.4% | -2.2% | -10.2%
CCc1nc(Nc2ccc3c(c2)OCO3)c2oc3ccccc3c2n1 | ? | 11.6µM* | -4.3% | -3.5% | 20.6µM*
Cc1ccc(C)c(NC(=O)CCC(=O)NNC(=O)COc2cc(C)ccc2C)c1 | i | -14.4% | -1.7% | 0.9% | -4.2%
COc1ccc(OC)c(S(=O)(=O)NCC(c2cccs2)N2CCc3ccccc3C2)c1 (configuration not stated) | 2.5 | ? | -11.1% | -12.1% | 16.4µM*
NC(CCc1ccccc1)c1csc(Nc2ccc(C(=O)NCCCO)cn2)n1 (configuration not stated) | -19.9 | -22.5% | ? | -0.6% | -29.5%
CCOc1ccc(NC(=O)CCSc2ccc(C)cc2)cc1 | 0.0 | 16.4µM* | 11.2% | 10.8% | ?
SMILES | IL-1B inflam inh | DT40 TDP1 no CPT | HT1080-NT tox | HT1080 IDH1KD tx | TDP1 cell CPT
CC(C)CCN1C(Nc2ccccc2)=NC[C@@H]1CC(C)C | -7.4 | ? | -5.0% | 5.4% | 14.6µM*
COc1ccccc1Cc1c(-c2cccc(Br)c2)nc2ccc(Br)cn12 | 11.8 | ? | ? | ? | ?
Cc1nnc2c3ccccc3ccn12 | 0.0 | -3.6% | 5.4% | 0.9% | 11.3%
COc1cccc(NC(=S)N2CCCC2c2ccc(OC)c(OC)c2)c1 (configuration not stated) | -6.2 | 29.1µM* | -5.2% | 2.7% | -18.5%
COC(=O)c1ccc(C2SCC(=O)N2Cc2ccccc2)cc1 (configuration not stated) | 28.4 | ? | 0.7% | -1.6% | -5.3%
O=c1cc(/C=C/c2ccccc2)oc2ccccc12 | -11.2 | ? | ? | ? | 16.4µM*
CCC1(CC)Cc2ccccc2C(N)=C1C#N | 23.3 | 20.6µM* | -12.4% | -11.6% | 20.6µM*
CCCCN(Cc1ccccc1)S(=O)(=O)c1cc(Br)cc2c1N(C(C)=O)C(C)C2 (configuration not stated) | -19.4 | 13µM* | ? | ? | 16.4µM*
CC(=O)c1c(C)[nH]c(C(=O)OCC(=O)N2CCc3ccccc3C2)c1C | 59.5 | 16.4µM* | -3.7% | -4.0% | 23.1µM*
Cc1sc2nc(SCC(=O)N(C)Cc3ccccc3)n(-c3ccccc3)c(=O)c2c1C | 9.8 | ? | 0.0% | 2.2% | ?
CCN(CC)S(=O)(=O)c1ccc(N=NC2=C(O)CC(C)(C)CC2=O)cc1 | -55.4* | ? | -7.1% | 3.9% | ?
O=C(Nc1ccccc1C(=O)N1CCCCC1)c1ccccc1C(F)(F)F | -11.5 | 7.8% | 6.2% | 7.4% | 5.4%
O=C(Nc1cc(=O)[nH]c(=O)[nH]1)c1cc(Cl)ccc1Cl | 59.1 | 4.11µM* | ? | 3.26µM* | 3.26µM*
Cc1nn(CC(=O)OCC(=O)c2ccc(OC(F)F)cc2)c(C)c1[N+](=O)[O-] | 0.0 | 16.7% | -4.0% | -16.2% | 0.1%
Cc1nc(NC(=O)COC(=O)c2cc3c(s2)CCC(C)C3)c(Cl)cc1Cl (configuration not stated) | 13.0 | -3.8% | 15.0% | ? | 10.0%
Cc1cccc(N2CCN(C(=O)[C@H](C)N3C(=O)C4CC=CCC4C3=O)CC2)c1C (some centres not stated) | -15.0 | 25.9µM* | 1.1% | -8.6% | 23.1µM*
O=C(/C=C/c1ccc(S(=O)(=O)N2CCOCC2)cc1)NC(=S)NCCCn1ccnc1 | -74.6* | ? | -18.6% | ? | ?
COc1ccc(NC(=S)NC(NC(=O)c2cccc3ccccc23)C(Cl)(Cl)Cl)c([N+](=O)[O-])c1 (configuration not stated) | -55.7* | ? | -22.2% | 0.5% | ?

High-throughput results deposited in PubChem by National Center for Advancing Translational Sciences (NCATS).
